Laboratory results from PubChem BioAssay AID602127 (Broad Institute, 2011).
Entries with a potency or affinity are not part of this list. Calls of active or inactive are those of the source.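 How the source made its calls: active means every repeat test judged active, meaning a falling signal with potency within twice the top valid dose; inconclusive means repeat tests disagree on the call; inactive means every repeat test inactive, including signal moving upward.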

The compounds below were run against Cyclin-dependent kinase 2 (Homo sapiens) (UniProt P24941) (assay: inhibition of human CDK2/cyclin A – biochemical, cherry-picked samples, selectivity assay for Dyrk1A inhibitor project, dose response (AID 602127)). Settings: ADP-Glo luminescence, 60 min; series mostly up to 10 µM; activity change, negative = inhibition: at the top concentration.

Activity change, negative = inhibition, inactive:
Cc1ccc(CNc2ncnc3ccc(-c4ccoc4C)cc23)o1 15.1%
c1csc(CNc2ncnc3ccc(-c4ccoc4)cc23)c1 -17.2%
Cc1noc(CN(C)c2ncnc3ccc(-c4ccc5c(c4)OCO5)cc23)n1 -6.39%
COc1cc(C(=O)Nc2cccc(-c3nncn3C)c2)cc(OC)c1OC -1.46%
O=[N+]([O-])c1cc(Nc2nccc(-c3ccc4c(c3)OCO4)n2)cc(C(F)(F)F)c1 -0.986%
Cc1noc(NS(=O)(=O)c2ccc(NC(=O)c3oc4ccc(F)cc4c3C)cc2)c1C -7.63%
CCN1CCN(Cc2ccc(NC(=O)c3ccc(C)c(/C=C/c4cnc(Nc5cc(N6CCNCC6)nc(C)n5)cn4)c3)cc2C(F)(F)F)CC1 -2.61%
Cc1noc(NS(=O)(=O)c2ccc(NC(=O)c3oc4ccc(Cl)cc4c3C)cc2)c1C -14.5%
Clc1ccc(CNc2nccc(-c3ccc4c(c3)OCO4)n2)cc1Cl 2.91%
Brc1ccc(CNc2nccc(-c3ccc4c(c3)OCO4)n2)cc1Br 2.82%
O=C(O)COc1ccc(/C=C/c2nc3ccc([N+](=O)[O-])cc3s2)cc1 7.07%
Cc1ccc(CNc2ncnc3ccc(-c4ccc5c(c4)OCO5)cc23)o1 -4.91%
c1csc(CCNc2ncnc3ccc(-c4ccc5c(c4)OCO5)cc23)c1 -13.2%
N#Cc1c(C(F)(F)F)cc(-c2cccc(Cl)c2)[nH]c1=O 1.81%
Brc1cc(Br)cc(CNc2nccc(-c3ccc4c(c3)OCO4)n2)c1 -3.23%
Cc1occc1CNc1ncnc2ccc(-c3ccc4c(c3)OCO4)cc12 -0.879%
CCN1CCN(Cc2ccc(NC(=O)c3ccc(C)c(NC(=O)N4CCNC4=O)c3)cc2C(F)(F)F)CC1 -7.15%
Cc1nc(N)sc1-c1csc(Nc2ccccc2)n1 -2.75%
Cc1c(-c2ccnc(NCc3ccc(Cl)cc3)n2)sc(=O)n1C 2.58%
Clc1ccc(CNc2ccnc(-c3ccc4[nH]ncc4c3)n2)cc1Cl -5.16%
c1cncc(CNc2ccnc(-c3ccc4[nH]ncc4c3)n2)c1 -3.74%
CC1Cc2ccccc2N1c1ncnc2nc[nH]c12 (stereo unspecified) -5.61%
CCN(Cc1cccs1)c1ncnc2ccc(-c3ccc4c(c3)OCO4)cc12 -3.99%
N#CCSc1nc(Nc2ccc3c(c2)OCO3)c2ccccc2n1 -21.3%
O=c1cc(-c2ccccc2Cl)oc2c(NS(=O)(=O)c3ccccc3C(F)(F)F)ccc(O)c12 -8.7%
COCCNC(=O)c1ccc2c(c1)nc(C)n2-c1cccc(F)c1 1.17%
CSCC(=O)Nc1nc(-c2ccc3c(c2)OCCO3)cs1 -13.3%
CCCC(=O)Nc1nc(-c2ccc3c(c2)OCCO3)cs1 -16.7%
COc1cccc(Nc2ncnc3ccccc23)c1 -17.9%
COc1ccc2c(c1)CCc1c-2n[nH]c1C(=O)O 4.31%

outcome, inactive:
CCOC(=O)c1ccc(-c2ccc3ncnc(NCc4ccc(C)o4)c3c2)o1
